Results: the supplement of paper PMC11732987, “Enantioselective OTUD7B fragment discovery through chemoproteomics screening and high-throughput optimisation” (Communications Chemistry, 2025)

Tests used:
Test in all cases: log2 ratio of Biotin-Ahx-Ub-VS probe labelling (fragment/DMSO); higher = less target engagement (more negative = stronger competition), active = hit call of the paper (q ≤ 0.05, log2 ratio ≤ -1)
Conditions in all cases: compound concentration: 200 uM; treatment time: 3 h
USP42 = biological target: T1, USP42 (UniProt Q9H9J4)
T1 sequence (whole entry): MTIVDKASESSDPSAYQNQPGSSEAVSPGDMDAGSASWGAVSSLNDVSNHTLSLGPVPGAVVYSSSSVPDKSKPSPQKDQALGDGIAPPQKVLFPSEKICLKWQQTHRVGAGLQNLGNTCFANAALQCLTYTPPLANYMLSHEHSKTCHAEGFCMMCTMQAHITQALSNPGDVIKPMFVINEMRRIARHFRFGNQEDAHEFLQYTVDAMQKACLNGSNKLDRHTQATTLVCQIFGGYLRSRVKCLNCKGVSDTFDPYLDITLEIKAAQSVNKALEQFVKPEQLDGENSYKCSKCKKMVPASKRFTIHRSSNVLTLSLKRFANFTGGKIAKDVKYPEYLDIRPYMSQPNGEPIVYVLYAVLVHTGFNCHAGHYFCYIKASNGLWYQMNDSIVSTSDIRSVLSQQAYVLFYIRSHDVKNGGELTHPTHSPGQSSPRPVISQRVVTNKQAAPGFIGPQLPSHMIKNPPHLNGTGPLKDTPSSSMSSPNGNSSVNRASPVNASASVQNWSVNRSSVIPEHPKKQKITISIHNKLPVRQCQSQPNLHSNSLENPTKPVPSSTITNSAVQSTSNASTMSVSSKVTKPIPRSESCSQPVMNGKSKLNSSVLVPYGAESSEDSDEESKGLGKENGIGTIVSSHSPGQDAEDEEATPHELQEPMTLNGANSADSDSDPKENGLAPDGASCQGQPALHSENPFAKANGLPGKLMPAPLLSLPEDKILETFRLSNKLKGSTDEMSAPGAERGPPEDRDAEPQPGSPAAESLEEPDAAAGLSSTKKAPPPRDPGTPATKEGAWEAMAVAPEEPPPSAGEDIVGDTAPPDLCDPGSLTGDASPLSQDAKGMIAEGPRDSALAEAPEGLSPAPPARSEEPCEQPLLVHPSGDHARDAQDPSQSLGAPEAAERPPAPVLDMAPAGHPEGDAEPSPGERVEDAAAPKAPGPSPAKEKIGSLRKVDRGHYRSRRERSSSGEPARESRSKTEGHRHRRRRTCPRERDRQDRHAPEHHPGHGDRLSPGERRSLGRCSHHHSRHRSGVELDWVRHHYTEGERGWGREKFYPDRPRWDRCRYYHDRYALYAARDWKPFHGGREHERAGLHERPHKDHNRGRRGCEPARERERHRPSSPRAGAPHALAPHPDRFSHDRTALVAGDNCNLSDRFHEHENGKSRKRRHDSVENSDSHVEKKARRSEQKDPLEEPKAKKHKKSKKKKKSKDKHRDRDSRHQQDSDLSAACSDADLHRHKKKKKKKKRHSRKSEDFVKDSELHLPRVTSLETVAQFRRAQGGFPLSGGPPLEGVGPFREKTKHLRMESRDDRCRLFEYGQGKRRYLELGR
Outline: (§1)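 In triplicate, 495 µg of HEK293T lysate per sample was incubated with fragment at 200 µM or vehicle for 3 h. Biotin-Ahx-Ub-VS was then added to 0.5 µM final for 1 h, and labelled DUBs were captured with NeutrAvidin, digested with LysC and trypsin, and measured by diaPASEF LC-MS/MS. Data are average log2 fragment/vehicle ratios by unpaired t-test from global-median-normalised Spectronaut label-free quantities, restricted to proteins with ≥2 unique peptides.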

USP46 = USP46 (UniProt P62068)
Sequence of USP46 (P62068 whole entry): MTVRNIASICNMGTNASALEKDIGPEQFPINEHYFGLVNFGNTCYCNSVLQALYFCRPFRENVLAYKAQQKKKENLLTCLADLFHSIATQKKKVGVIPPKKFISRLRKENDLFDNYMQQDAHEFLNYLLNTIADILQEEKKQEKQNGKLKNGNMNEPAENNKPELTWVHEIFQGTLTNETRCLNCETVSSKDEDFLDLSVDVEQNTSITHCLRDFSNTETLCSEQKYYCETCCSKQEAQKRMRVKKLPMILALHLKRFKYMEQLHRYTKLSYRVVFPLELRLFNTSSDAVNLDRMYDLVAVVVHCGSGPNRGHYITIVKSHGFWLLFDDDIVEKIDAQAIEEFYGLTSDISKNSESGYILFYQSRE
Outline: as §1

USP47 = biological target: T2, USP47 (UniProt Q96K76)
T2 sequence (whole entry): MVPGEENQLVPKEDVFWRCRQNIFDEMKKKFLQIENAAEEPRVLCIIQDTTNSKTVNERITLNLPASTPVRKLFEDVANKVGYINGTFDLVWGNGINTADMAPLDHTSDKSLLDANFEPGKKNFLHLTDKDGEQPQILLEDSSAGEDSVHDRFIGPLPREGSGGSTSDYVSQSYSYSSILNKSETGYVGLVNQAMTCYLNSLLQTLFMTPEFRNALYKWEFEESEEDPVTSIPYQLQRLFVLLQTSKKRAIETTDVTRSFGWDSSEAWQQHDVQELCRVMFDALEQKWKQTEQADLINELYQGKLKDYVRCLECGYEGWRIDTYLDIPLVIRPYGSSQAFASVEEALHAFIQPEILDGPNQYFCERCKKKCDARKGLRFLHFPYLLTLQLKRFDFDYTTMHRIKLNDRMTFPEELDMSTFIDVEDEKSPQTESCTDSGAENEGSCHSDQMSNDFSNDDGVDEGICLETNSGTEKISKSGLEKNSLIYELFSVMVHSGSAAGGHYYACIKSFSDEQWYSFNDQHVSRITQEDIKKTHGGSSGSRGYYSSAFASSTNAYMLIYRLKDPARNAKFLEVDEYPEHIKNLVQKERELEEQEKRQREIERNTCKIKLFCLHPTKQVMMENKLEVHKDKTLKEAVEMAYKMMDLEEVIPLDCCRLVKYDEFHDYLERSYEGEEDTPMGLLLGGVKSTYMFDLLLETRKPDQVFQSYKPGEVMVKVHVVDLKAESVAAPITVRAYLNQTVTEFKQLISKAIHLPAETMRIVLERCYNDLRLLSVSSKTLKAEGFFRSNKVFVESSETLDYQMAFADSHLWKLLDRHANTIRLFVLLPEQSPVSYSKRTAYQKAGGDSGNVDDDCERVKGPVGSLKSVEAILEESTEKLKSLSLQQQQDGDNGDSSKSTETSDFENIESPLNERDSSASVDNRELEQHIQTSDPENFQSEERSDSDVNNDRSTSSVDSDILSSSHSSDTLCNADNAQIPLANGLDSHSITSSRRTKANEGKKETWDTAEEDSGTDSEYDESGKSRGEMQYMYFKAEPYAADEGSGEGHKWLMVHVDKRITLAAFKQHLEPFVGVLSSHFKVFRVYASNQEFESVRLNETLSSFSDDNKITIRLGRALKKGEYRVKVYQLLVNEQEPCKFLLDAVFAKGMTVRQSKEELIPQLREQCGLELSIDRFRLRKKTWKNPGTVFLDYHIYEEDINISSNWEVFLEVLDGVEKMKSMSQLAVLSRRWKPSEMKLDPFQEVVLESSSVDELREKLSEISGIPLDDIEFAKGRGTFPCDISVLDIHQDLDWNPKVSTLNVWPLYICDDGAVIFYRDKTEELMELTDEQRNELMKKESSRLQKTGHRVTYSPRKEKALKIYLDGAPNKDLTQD
Outline: as §1

USP48 = biological target: T3, USP48 (UniProt Q86UV5)
T3 sequence (whole entry): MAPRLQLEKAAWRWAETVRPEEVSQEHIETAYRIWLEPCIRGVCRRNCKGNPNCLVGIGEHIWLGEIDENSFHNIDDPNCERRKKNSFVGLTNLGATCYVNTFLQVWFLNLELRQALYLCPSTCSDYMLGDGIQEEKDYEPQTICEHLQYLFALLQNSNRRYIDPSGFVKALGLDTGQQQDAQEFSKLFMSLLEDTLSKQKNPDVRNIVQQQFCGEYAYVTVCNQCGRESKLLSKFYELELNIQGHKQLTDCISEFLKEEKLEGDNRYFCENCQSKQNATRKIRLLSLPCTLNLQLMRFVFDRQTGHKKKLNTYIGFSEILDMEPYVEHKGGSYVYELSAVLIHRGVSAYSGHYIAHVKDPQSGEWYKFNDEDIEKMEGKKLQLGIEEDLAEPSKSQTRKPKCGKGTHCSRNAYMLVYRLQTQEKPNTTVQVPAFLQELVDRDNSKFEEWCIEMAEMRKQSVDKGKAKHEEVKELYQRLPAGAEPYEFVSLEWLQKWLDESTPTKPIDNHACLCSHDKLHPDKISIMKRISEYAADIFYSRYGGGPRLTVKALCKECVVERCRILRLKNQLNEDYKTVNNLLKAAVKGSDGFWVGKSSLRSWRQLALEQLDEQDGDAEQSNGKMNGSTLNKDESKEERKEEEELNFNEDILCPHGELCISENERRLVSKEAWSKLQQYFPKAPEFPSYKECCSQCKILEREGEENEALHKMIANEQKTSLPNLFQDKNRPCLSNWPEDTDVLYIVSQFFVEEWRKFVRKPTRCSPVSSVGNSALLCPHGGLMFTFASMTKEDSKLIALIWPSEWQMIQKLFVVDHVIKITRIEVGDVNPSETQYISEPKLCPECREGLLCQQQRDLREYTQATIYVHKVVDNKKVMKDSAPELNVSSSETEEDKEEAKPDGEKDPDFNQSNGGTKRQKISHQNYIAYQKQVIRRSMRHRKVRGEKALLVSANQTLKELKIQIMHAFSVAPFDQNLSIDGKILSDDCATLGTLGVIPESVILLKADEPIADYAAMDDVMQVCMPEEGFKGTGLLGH
Outline: as §1

USP5 = biological target: T4, USP5 (UniProt P45974)
T4 sequence (whole entry): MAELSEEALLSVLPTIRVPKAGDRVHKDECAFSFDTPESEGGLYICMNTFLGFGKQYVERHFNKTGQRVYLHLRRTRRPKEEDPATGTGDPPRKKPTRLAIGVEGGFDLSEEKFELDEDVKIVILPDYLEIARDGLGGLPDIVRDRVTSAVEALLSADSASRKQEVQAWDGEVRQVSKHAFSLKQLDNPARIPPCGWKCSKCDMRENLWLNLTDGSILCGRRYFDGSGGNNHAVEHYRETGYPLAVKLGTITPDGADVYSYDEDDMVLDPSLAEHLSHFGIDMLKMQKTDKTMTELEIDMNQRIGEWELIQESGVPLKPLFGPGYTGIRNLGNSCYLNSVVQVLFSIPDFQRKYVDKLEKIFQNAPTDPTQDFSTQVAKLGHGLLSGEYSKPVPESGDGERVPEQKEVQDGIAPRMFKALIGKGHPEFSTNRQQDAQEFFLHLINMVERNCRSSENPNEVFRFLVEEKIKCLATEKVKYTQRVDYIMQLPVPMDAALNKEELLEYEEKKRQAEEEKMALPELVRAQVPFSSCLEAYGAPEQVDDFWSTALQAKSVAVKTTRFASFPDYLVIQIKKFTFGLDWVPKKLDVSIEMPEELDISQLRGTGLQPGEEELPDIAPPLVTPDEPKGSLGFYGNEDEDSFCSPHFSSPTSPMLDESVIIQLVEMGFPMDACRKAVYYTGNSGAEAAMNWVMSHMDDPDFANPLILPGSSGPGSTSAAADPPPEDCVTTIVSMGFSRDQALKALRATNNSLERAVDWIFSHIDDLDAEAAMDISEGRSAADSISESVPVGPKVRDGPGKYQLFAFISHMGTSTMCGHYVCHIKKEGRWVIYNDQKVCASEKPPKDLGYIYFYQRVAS
Outline: as §1

USP54 = USP54 (UniProt Q70EL1)
Sequence of USP54 (Q70EL1 whole entry): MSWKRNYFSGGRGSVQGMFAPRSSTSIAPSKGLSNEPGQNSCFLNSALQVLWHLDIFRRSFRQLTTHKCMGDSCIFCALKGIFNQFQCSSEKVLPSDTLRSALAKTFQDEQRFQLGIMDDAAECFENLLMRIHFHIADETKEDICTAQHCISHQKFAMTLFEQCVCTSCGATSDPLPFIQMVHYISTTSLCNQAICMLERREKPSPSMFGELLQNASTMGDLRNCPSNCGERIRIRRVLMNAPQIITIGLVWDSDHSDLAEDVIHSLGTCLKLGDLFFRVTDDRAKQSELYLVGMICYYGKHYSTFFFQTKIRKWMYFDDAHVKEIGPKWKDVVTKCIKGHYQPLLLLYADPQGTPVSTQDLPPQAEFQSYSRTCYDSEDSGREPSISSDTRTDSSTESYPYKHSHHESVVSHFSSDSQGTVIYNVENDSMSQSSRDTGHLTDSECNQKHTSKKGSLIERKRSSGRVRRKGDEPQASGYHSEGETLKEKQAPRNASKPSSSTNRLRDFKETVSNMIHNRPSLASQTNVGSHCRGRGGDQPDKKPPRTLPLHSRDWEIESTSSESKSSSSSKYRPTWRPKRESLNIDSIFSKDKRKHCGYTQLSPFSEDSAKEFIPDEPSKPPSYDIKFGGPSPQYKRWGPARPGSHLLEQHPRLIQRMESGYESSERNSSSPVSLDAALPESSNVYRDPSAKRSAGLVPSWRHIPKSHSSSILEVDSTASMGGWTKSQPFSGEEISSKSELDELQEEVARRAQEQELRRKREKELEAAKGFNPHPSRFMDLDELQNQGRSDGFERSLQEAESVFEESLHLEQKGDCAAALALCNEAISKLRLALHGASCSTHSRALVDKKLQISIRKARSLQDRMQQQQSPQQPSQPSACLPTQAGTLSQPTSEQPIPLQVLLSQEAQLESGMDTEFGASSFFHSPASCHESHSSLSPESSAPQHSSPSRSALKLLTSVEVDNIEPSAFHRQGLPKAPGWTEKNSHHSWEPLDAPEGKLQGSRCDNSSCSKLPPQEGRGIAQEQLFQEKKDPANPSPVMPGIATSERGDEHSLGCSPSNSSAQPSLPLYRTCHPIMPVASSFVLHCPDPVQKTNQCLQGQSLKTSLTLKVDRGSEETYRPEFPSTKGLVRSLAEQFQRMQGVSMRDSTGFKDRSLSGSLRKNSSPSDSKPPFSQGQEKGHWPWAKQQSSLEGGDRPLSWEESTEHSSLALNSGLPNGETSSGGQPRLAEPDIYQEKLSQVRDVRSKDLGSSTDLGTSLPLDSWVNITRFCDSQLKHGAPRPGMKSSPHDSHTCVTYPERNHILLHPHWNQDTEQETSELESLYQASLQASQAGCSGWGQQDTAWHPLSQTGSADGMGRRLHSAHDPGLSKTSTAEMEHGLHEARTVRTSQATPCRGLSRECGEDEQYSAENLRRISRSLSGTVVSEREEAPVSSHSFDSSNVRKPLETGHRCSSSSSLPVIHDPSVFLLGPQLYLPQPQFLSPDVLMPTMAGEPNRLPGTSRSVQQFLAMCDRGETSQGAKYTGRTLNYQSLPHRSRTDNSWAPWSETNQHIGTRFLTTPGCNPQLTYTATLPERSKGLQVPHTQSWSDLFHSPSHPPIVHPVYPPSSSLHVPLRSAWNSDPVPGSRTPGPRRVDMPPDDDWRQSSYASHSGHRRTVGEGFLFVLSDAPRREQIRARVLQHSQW
Outline: as §1

USP7 = USP7 (UniProt Q93009)
Sequence of USP7 (Q93009 whole entry, looked up): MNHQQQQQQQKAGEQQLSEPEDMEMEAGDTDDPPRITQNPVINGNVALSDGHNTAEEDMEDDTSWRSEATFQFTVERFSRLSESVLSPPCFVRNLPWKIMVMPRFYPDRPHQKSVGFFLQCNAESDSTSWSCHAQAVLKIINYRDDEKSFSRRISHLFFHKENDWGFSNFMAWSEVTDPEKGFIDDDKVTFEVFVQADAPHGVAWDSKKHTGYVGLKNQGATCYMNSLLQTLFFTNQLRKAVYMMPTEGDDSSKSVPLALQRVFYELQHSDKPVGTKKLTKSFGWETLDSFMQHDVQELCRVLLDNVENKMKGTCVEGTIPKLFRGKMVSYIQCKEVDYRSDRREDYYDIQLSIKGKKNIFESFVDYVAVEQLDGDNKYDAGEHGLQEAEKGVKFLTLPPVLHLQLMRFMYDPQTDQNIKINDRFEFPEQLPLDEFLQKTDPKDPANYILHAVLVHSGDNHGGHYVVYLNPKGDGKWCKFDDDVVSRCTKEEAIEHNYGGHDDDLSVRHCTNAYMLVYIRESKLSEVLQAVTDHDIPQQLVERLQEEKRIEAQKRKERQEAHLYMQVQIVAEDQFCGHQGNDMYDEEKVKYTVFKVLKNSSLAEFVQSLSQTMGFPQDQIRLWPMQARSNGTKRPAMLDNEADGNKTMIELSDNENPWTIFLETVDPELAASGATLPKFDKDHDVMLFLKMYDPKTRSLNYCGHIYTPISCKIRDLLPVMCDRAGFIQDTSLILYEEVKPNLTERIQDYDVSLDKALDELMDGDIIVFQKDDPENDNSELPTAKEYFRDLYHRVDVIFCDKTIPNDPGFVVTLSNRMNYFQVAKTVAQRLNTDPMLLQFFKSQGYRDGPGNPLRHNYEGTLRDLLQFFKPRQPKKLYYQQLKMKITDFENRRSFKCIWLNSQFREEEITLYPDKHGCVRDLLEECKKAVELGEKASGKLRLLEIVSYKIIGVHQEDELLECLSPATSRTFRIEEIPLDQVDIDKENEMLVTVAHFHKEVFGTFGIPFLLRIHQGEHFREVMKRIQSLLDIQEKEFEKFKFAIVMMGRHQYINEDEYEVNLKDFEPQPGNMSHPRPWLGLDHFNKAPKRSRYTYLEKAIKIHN
Outline: as §1

USP8 = biological target: T5, USP8 (UniProt P40818)
T5 sequence (whole entry): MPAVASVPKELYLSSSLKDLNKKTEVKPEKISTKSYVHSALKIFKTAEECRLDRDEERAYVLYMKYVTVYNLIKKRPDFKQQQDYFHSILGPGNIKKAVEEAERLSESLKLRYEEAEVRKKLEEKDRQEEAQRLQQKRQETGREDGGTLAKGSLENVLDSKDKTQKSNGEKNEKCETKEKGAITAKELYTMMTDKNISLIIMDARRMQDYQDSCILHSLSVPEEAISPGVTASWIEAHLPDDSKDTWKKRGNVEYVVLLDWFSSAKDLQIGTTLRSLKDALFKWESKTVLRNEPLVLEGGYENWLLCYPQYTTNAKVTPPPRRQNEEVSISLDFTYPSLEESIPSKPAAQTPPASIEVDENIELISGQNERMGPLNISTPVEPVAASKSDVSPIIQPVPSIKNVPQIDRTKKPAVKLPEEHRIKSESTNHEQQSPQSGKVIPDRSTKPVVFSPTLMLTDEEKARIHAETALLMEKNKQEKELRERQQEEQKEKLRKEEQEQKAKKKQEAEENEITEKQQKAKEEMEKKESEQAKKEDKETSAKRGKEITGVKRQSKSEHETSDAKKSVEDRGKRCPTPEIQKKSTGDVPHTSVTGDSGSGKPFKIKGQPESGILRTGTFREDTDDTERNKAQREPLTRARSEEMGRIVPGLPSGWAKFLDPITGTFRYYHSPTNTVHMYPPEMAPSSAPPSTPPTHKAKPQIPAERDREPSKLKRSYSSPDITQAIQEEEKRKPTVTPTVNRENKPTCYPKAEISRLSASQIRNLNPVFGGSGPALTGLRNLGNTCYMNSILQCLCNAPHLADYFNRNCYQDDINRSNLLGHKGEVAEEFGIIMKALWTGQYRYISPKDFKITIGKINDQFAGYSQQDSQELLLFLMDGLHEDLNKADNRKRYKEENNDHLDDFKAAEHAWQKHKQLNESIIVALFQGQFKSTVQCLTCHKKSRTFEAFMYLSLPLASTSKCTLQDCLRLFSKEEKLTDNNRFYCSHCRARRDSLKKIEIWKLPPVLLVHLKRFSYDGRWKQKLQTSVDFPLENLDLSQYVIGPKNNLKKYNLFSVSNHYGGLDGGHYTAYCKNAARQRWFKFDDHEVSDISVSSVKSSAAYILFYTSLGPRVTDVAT
Outline: as §1

Measured: log2 ratio of Biotin-Ahx-Ub-VS probe labelling

CS(=O)(=O)N1CCCN(C(=O)CCl)CC1
inactive: USP42 -0.107 | USP46 0.169 | USP47 -0.733 | USP48 -0.507 | USP5 -0.0151 | USP54 0.239 | USP7 -0.301 | USP8 -0.323
